Five compounds from PubChem BioAssay AID2100 (National Center for Advancing Translational Sciences (NCATS), 2009) can be followed below.

Screen size: about 300,000 compounds; about 1,200 (0.4%) were called active. Not shown: some 3% with an inconclusive outcome. Calls come from the whole dose curve; as a rule, active = well fitted inhibition curve with a large enough effect; inconclusive = small, poorly fitted or top-dose-only effect, or another doubt; inactive = no such curve, though single readings can be large or run the other way. Shown is part of a subset that was picked to be rich in actives. Entries that show only a call come without a potency.
Potency is the fitted concentration of half-maximal effect.

This test addresses Lysosomal alpha-glucosidase (Homo sapiens) (UniProt P10253). As to the kind of experiment: qHTS Assay for Inhibitors and Activators of Human alpha-Glucosidase Cleavage of Glycogen.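 Note: the screen sought inhibitors and activators.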 As to conditions: recombinant GAA, glycogen substrate, Amplex Red glucose oxidase fluorescence; series mostly up to 76.4 µM. The source says:
NIH Chemical Genomics Center [NCGC] NIH Molecular Libraries Probe Production Centers Network [MLPCN] MLPCN Grant: R03 MH084841-01 Assay Submitter (PI): Wei Zheng NCGC Assay Overview: Alpha-glucosidase is responsible for the hydrolysis of terminal, non-reducing 1,4-linked alpha-D-glucose residues, which releases alpha-D-glucose. It is a lysosomal hydrolase that is required for the degradation of a small percentage (1-3%) of cellular glycogen in humans. Deficiency of this enzyme results in glycogen-storage disease type II (GSDII), also referred to as Pompe disease, an autosomal recessive disorder. Structurally normal glycogen is accumulated in the lysosomes and cytoplasm in affected patients, primarily in muscle tissues. Excessive glycogen storage within lysosomes may interrupt normal functioning of other organelles and leads to cellular injury. In turn, this leads to enlargement and dysfunction of the entire organ involved (eg: cardiomyopathy and muscle weakness). It has been reported that the improper folding and trafficking of alpha-glucosidase resulting from genetic mutations may account for a significant number of Pompe patients. […] We optimized this alpha-glucosidase assay in 1536-well plate format for identification of novel small molecule inhibitors or activators with structures other than the sugar analogs in order to develop new pharmacological chaperones. Previous assays of alpha-Glucosidase have utilized a non-natural fluorescent substrate to probe enzyme activity. The present assay measures enzyme activity on glycogen using a coupled-assay system to glucose oxidase.
NCGC Assay Protocol Summary: This is an enzyme assay using glycogen from bovine liver (Sigma catalog #: G0885) as the substrate and recombinant human alpha-glucosidase as the enzyme preparation. Upon hydrolysis of the substrate, the glucose product can be detected using the Amplex Red Glucose Oxidase Assay Kit (Invitrogen catalog #: A22189). The product of this reaction can be read with a fluorescence plate reader with an excitation at 573 nm and an emission at 610 nm. Data were normalized to the controls for basal activity (without enzyme) and 100% activity (with enzyme). The AC50 values were determined from concentration-response data modeled with the standard Hill equation. Assay buffer for enzyme reaction: 50 mM citric acid (titrated with potassium phosphate to pH 5.0), 0.01% Tween-20 (pH 5.0 is an optimal condition for this enzyme assay) Assay buffer for Amplex Red reaction: Tris-HCl, pH 7.5 1536-well assay protocol for the alpha-glucosidase assay: (1) Add 2 ul/well alpha-glucosidase enzyme solution (4 nM final) (2) Add 23 nL compounds in DMSO solution. The final titration was 0.7 nM to 77 uM. (3) Add 1 ul of glycogen substrate solution (30 ug) (4) Incubate at 37 C for 40 min (5) Add 2 ul tris-HCl buffer with Amplex Red reagents (6) Incubate 45 min at room temperature. (7) Detect the assay plate in a ViewLux plate reader (PerkinElmer) with Ex=573 nm and Em=610nm. Keywords: Alpha-glucosidase, Pompe Disease, pharmacological chaperone, chaperone therapy, high throughput screening, alpha-glucosidase inhibitor, MLSMR, MLSCN, NIH Roadmap, qHTS and NCGC
In general terms: Quantitative high-throughput screening tests each substance at several concentrations.
`Cc1ccc(NC(=O)N(Cc2ccc3c(c2)OCO3)C2CCN(Cc3ccccc3)CC2)cc1F`: the Potency entry was “inactive”.

Turning to `Cn1cc(/C=C/c2nc3ccccc3c(=O)n2-c2ccccc2)c2ccccc21`, the Potency entry was “inactive”.

`Oc1cc2c(cc1CN1CCN(c3ccccc3)CC1)OCO2`: the Potency was 2 µM (active).

With `CC(C)c1ccc(O)c(CN2CCN(c3ccccc3)CC2)c1`, the Potency result is “inactive”.

As to `Fc1ccc(N2CCN(Cc3ccc4c(c3)OCO4)CC2)cc1`, the Potency entry is “inactive”.
